The results in this text go back to PubChem BioAssay (NCI).

This is part of a sample that, as a whole, favours compounds with a hit. Of some 83,000 tested, about 20% had one in any assay.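 Interpretation: 100, growth as untreated; towards 0, rising growth inhibition; 0, no net growth; 0 to -100, cell death. Compounds scoring below 10 were considered active.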 Unmarked numbers belong to inactive results. Active and inactive are the calls of the source.

For one experiment, the system named is U251 CNS. Description: NCI-60 one-dose screen, 48 h (100 = growth as untreated, 0 = no growth, -100 = all killed). To be noted: 10 µM unless noted.
For `O=c1cc(Cc2ccc([N+](=O)[O-])cc2)[nH]c(=O)[nH]1`, the growth is 103%. As to `Cc1csc(NC(c2ccccc2)c2c(C)nc3ccccn23)n1` (stereo unspecified), the growth was 94.7%. The same measure, in the same setting: next, `Cc1ccc(/C=C2\CN(C(=O)CCN3CCC(=NO)CC3)C/C(=C\c3ccc(C)cc3)C2=O)cc1`: -49.6% (active); `O=C1Nc2ccc3c(c2/C1=C\c1cc2c(cc1Br)OCO2)OCO3`: 13.4%; `c1ccc(-c2nc(N3CCNCC3)c3nc(-c4ccccc4)oc3n2)cc1`: -93.5% (active). Consider `CCN(CC)c1ccc(CNc2ccnc3ccccc23)cc1`, for which the growth is 52.4%.

In the case of `CN(CCCCN(C[C@H]1Cc2ncccc2CN1)[C@H]1CCCc2cccnc21)C1CCC(F)(F)CC1`, the growth is 81.6%.

As for `ClC(Cl)c1nc(-c2ccccc2)nc2cc(-c3ccccc3)nn12`, the growth was 14.6%. `O=[N+]([O-])c1ccc(OCCCOc2ccccc2)cc1`: the growth was 90.7%. For `N#C/C(=C1C=C/C(=N/O)C(Cl)=C/1)c1ccc(Cl)cc1`, the growth is 46.4%.

As for `CCCCC(CC)OC(=O)C(Br)CC` (stereo unspecified), the growth is 97.2%. Take `C=C[C@@H]1C[C@@H]2Cc3c(C)cc(C)cc3N1O2`: the growth was 90.2%. As to `C=C[C@@H]1C[C@@H]2Cc3ccccc3N1O2`, the growth is 101%. On the same count and under the same terms, next, `CC(=O)OC[C@]12CC[C@H]3[C@@H](C[C@H]4O[C@]45CC=CC(=O)[C@]35C)[C@]1(O)CC[C@@]2(O)[C@@](C)(O)C1CC(C)=C(C)C(=O)O1` (stereo partly specified): -14.5% (active); `CO[C@H]1NC(=O)N(S(=O)(=O)c2ccc(Cl)cc2)[C@@H]1OC`: 101%; `COC(=O)c1cc2cc(-c3ccc(OC)cc3)cnc2[nH]1`: 12.6%. With `O=C(Nc1cccc(-n2cc(-c3ccncc3)c(-c3ccc(Cl)c(O)c3)n2)c1)Nc1cc(C(F)(F)F)cc(C(F)(F)F)c1`, the growth was -83.8% (active). As to `C[n+]1c(/C=C/c2c(O)ccc3ccccc23)ccc2ccccc21`, the growth was 17.3%. Consider `COc1ccc(-c2cn(-c3cccc(C(=O)/C=C/c4cc(OC)c(OC)c(OC)c4)c3)c(=O)[nH]2)cc1OC`, for which the growth was 71.6%.

For the compound `C=C[C@@H]1C[C@H](O)Cc2c(C)cc(C)cc2N1`, the growth is 97.3%. Take `O=C(O)Cc1cccc(=O)c(O)c1C(=O)O`: the growth is 109%.

As for `COc1cc(/C=C/C(=O)c2ccc(Nc3ncnc4cc(OC)c(OC)cc34)cc2)cc(OC)c1`, the growth was 72.3%.

On to `COc1cc(/C=C/C(=O)c2cccc(-n3cc(-c4cc(OC)c(OC)c(OC)c4)[nH]c3=O)c2)cc(OC)c1OC`, for which the growth is -41% (active). `COC1=C(OC)C(=O)C(CCCCCCCCCC[P+](c2ccccc2)(c2ccccc2)c2ccccc2)=C(C)C1=O`: the growth was -27.2% (active). As for `C=C[C@@H]1C[C@H](O)Cc2ccccc2N1`, the growth is 99.1%. Consider `CCN1C(=O)N(CC)C2C1NN=c1s/c(=C\c3cccnc3)c(=O)n12` (stereo unspecified), for which the growth is 19.1%. Same read-out and setting: the figure for `O=S(=O)(CC(O)(c1ccccc1)c1ccccc1)CC(O)(c1ccccc1)c1ccccc1` is 70.7%; for `CCN(CC)CCCC(C)Nc1c2ccc(Cl)cc2nc2cc(OC)c(OC)cc12` (stereo unspecified) it is 16.2%; for `CCCCCCCCCCCC(=O)NCCC[N+](C)(C)CC(=O)[O-]` it is 72.2%. Take `CCOC(=O)/C(C#N)=C1/C(=O)Nc2ccccc21`: the growth was 113%. Take `Cn1c(=O)c2[nH]c(C3CC=CCC3)nc2n(C)c1=O` (stereo unspecified): the growth is 105%. Turning to `O=[N+]([O-])c1cc(S(=O)(=O)Oc2ccccc2)ccc1Cl`, the growth was 0.0855% (active). For the compound `C=C(C)[C@@H]1C[C@H](O)Cc2cc(F)ccc2N1`, the growth is 92.7%. Take `COc1ccc2c(c1)[nH]c(=O)c1c3cccc(F)c3cn21`: the growth was 0.931% (active).

With `CN(C)c1nc2c(N)ncnc2n1C1OC(CO)C(O)C1O` (stereo unspecified), the growth was 110%. Same read-out and setting: next, `O=C1NN(C(=O)c2ccc(Cl)cc2)C(c2ccccc2)=N/C1=C\c1ccc(F)cc1`: 40.1%; `N[C@H]1CN(C(=O)c2cc3cc(Br)c(F)c(F)c3[nH]2)C[C@@H]1O`: 95.9%; `O=C1/C(=C/c2ccc(Cl)cc2)CN(Cc2cn(CCNc3ccnc4cc(Cl)ccc34)nn2)C/C1=C\c1ccc(Cl)cc1`: -100% (active).

Regarding `NC(=S)N/N=C1\CCCC(C(F)(F)F)C1` (stereo unspecified), the growth is 107%.

The next experiment has as its system PC-3 prostate. The description is as above. The settings on record: 10 µM unless noted.
As to `O=c1cc(Cc2ccc([N+](=O)[O-])cc2)[nH]c(=O)[nH]1`, the growth was 92.6%. Turning to `Cc1csc(NC(c2ccccc2)c2c(C)nc3ccccn23)n1` (stereo unspecified), the growth is 82.6%. Turning to `Cc1ccc(/C=C2\CN(C(=O)CCN3CCC(=NO)CC3)C/C(=C\c3ccc(C)cc3)C2=O)cc1`, the growth is 11.7%.

As for `O=C1Nc2ccc3c(c2/C1=C\c1cc2c(cc1Br)OCO2)OCO3`, the growth is 16.6%. As for `c1ccc(-c2nc(N3CCNCC3)c3nc(-c4ccccc4)oc3n2)cc1`, the growth was -62.3% (active). Take `CN(CCCCN(C[C@H]1Cc2ncccc2CN1)[C@H]1CCCc2cccnc21)C1CCC(F)(F)CC1`: the growth is 83.8%. As to `ClC(Cl)c1nc(-c2ccccc2)nc2cc(-c3ccccc3)nn12`, the growth was 35.4%. In the case of `O=[N+]([O-])c1ccc(OCCCOc2ccccc2)cc1`, the growth is 94.3%. Take `N#C/C(=C1C=C/C(=N/O)C(Cl)=C/1)c1ccc(Cl)cc1`: the growth is 22.2%.

Turning to `CCCCC(CC)OC(=O)C(Br)CC` (stereo unspecified), the growth was 102%. In the case of `C=C[C@@H]1C[C@@H]2Cc3c(C)cc(C)cc3N1O2`, the growth was 93%. For `C=C[C@@H]1C[C@@H]2Cc3ccccc3N1O2`, the growth is 116%.

As for `CC(=O)OC[C@]12CC[C@H]3[C@@H](C[C@H]4O[C@]45CC=CC(=O)[C@]35C)[C@]1(O)CC[C@@]2(O)[C@@](C)(O)C1CC(C)=C(C)C(=O)O1` (stereo partly specified), the growth was 2.94% (active). Consider `CO[C@H]1NC(=O)N(S(=O)(=O)c2ccc(Cl)cc2)[C@@H]1OC`, for which the growth is 97.3%.

Regarding `COC(=O)c1cc2cc(-c3ccc(OC)cc3)cnc2[nH]1`, the growth is 7.32% (active). In the case of `C[n+]1c(/C=C/c2c(O)ccc3ccccc23)ccc2ccccc21`, the growth was 25.4%. The same measure, in the same setting: the figure for `COc1ccc(-c2cn(-c3cccc(C(=O)/C=C/c4cc(OC)c(OC)c(OC)c4)c3)c(=O)[nH]2)cc1OC` is 81.5%.

As for `C=C[C@@H]1C[C@H](O)Cc2c(C)cc(C)cc2N1`, the growth is 88.6%. Consider `O=C(O)Cc1cccc(=O)c(O)c1C(=O)O`, for which the growth is 95.7%.

`COc1cc(/C=C/C(=O)c2ccc(Nc3ncnc4cc(OC)c(OC)cc34)cc2)cc(OC)c1`: the growth was 78%. As to `COc1cc(/C=C/C(=O)c2cccc(-n3cc(-c4cc(OC)c(OC)c(OC)c4)[nH]c3=O)c2)cc(OC)c1OC`, the growth was 9.89% (active). Regarding `COC1=C(OC)C(=O)C(CCCCCCCCCC[P+](c2ccccc2)(c2ccccc2)c2ccccc2)=C(C)C1=O`, the growth is -12.7% (active). Regarding `C=C[C@@H]1C[C@H](O)Cc2ccccc2N1`, the growth was 106%. The same measure, in the same setting: next, `CCN1C(=O)N(CC)C2C1NN=c1s/c(=C\c3cccnc3)c(=O)n12` (stereo unspecified): 21.3%. Regarding `O=S(=O)(CC(O)(c1ccccc1)c1ccccc1)CC(O)(c1ccccc1)c1ccccc1`, the growth was 80.4%. For the compound `CCN(CC)CCCC(C)Nc1c2ccc(Cl)cc2nc2cc(OC)c(OC)cc12` (stereo unspecified), the growth is 16.5%. On to `CCCCCCCCCCCC(=O)NCCC[N+](C)(C)CC(=O)[O-]`, for which the growth is 31.8%. For `CCOC(=O)/C(C#N)=C1/C(=O)Nc2ccccc21`, the growth was 94.2%. Regarding `Cn1c(=O)c2[nH]c(C3CC=CCC3)nc2n(C)c1=O` (stereo unspecified), the growth is 87.6%. Turning to `O=[N+]([O-])c1cc(S(=O)(=O)Oc2ccccc2)ccc1Cl`, the growth was 25.5%. On the same count and under the same terms, next, `C=C(C)[C@@H]1C[C@H](O)Cc2cc(F)ccc2N1`: 91.6%.

In the case of `COc1ccc2c(c1)[nH]c(=O)c1c3cccc(F)c3cn21`, the growth is 2.38% (active).

As for `CN(C)c1nc2c(N)ncnc2n1C1OC(CO)C(O)C1O` (stereo unspecified), the growth is 94.2%. As for `O=C1NN(C(=O)c2ccc(Cl)cc2)C(c2ccccc2)=N/C1=C\c1ccc(F)cc1`, the growth is 81.4%. Take `N[C@H]1CN(C(=O)c2cc3cc(Br)c(F)c(F)c3[nH]2)C[C@@H]1O`: the growth was 93.6%.

`O=C1/C(=C/c2ccc(Cl)cc2)CN(Cc2cn(CCNc3ccnc4cc(Cl)ccc34)nn2)C/C1=C\c1ccc(Cl)cc1`: the growth was -86.5% (active). As to `NC(=S)N/N=C1\CCCC(C(F)(F)F)C1` (stereo unspecified), the growth was 69.6%.
